Measured values as given in PubChem BioAssay (NCI).
About 83,000 compounds went through this panel and 20% of them were active in at least one assay; those are over-represented in the sample as a whole.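 Plates (96-well) were seeded with cells, treated with compound at one concentration, and incubated for 48 hours before percent growth was determined.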 Values without a mark were called inactive. Activity calls are given as the source filed them. The calls were made as follows: active = growth percent below 10; inactive = the rest.

System: KM12 colon
Test: NCI-60 one-dose screen, 48 h (100 = growth as untreated, 0 = no growth, -100 = all killed)
Details: 10 µM unless noted

Compound | growth
CCN1C(=O)N(CC)C2NNC(Sc3c(C(=O)O)c4ccccc4n(C4CCCC4)c3=O)=NC21 (stereo not given) | 3.71% (active)
O=c1[nH]c2ccccc2cc1CSc1cccc(Nc2nccc(-c3ccc4ccccc4c3)n2)c1 | 95.9%
O=C(c1ccc(OCCN2CCOCC2)cc1)C1[C@H](c2ccc(Cl)cc2)[C@@H](c2ccccc2)NC12C(=O)Nc1ccc(Cl)cc12 (stereo not given in full) | 16.4%
CCN(CC)c1ccc(/C=N/Nc2nc(-c3ccc(Br)cc3)cs2)c(O)c1 | 86.3%
CCCCSc1nc(NCCc2c[nH]c3ccccc23)c(C#N)c(-c2ccc(F)cc2)n1 | 32%
COc1ccc(NC(=O)[C@@H](N)Cc2ccccc2)cc1C(=O)Nc1cccc(C2CC(=O)c3c(cc(OC)c(OC)c3OC)O2)c1 (stereo not given in full) | 35.1%
Cc1cccc(NC(=O)CN2CCN(c3ncnc4c3cnn4-c3ccccc3)CC2)c1 | 90.4%
COc1ccc(NC(=O)[C@H](CO)NC(=O)OC(C)(C)C)cc1C(=O)Nc1cccc(C2CC(=O)c3c(cc(OC)c(OC)c3OC)O2)c1 (stereo not given in full) | 43.8%
Cc1ccc(-c2nc(C#N)c(S(=O)(=O)N3CCN(S(=O)(=O)c4ccc(Cl)cc4)CC3)o2)cc1 | 109%
Cc1ccc(-c2nc(Nc3ccccc3S(N)(=O)=O)c3ccccc3n2)cc1 | 65.3%
Cc1ccc(C(=O)C(c2c[nH]c3ccccc23)c2c[nH]c3ccccc23)cc1 | 26.1%
COC(=O)/C=C/c1cccc2c1C(=O)NC(C)(c1cc3ccccc3oc1=O)N2 (stereo not given) | 68.8%
O=C(/C=C/c1ccc(O)c(O)c1)NC1CCOC1O (stereo not given) | 102%
CC1(C)CC[C@]2(C(=O)O)CC[C@]3(C)C(=CCC4[C@@]5(C)C[C@@H](O)[C@@H]6OC(c7ccccc7Br)OC[C@@]6(C)C5CC[C@]43C)C2C1 (stereo not given in full) | 16.9%
C/C(=N\N=C1/C(=O)Nc2ccccc21)c1ccc2c(c1)Nc1ccccc1S2 | 66.4%
Cn1cc(-c2nc(N)nnc2-c2c[nH]c3ccc(Br)cc23)c2cccnc21 | 33.9%
Cc1nc(Nc2ccccn2)sc1C(=O)CC(SCC(=O)Nc1ccc(Cl)cc1)c1ccccc1F (stereo not given) | -19.1% (active)
Cc1cc(=O)oc2cc(OCCCCOc3ccc(/C=C/C(=O)Nc4ccccc4N)cc3)ccc12 | 31.2%
CC(=O)OC[C@@]1(C)C2CC[C@]3(C)C(CC=C4C5CC(C)(C)CC[C@]5(C(=O)Nc5cccc(C)c5)CC[C@]43C)[C@@]2(C)C[C@@H](OC(C)=O)[C@@H]1OC(C)=O (stereo not given in full) | 48.7%
CCCSc1nc(NCCc2c[nH]c3ccccc23)c(C#N)c(-c2ccc(OC)cc2)n1 | 37.1%
COc1ccc(N2N=C(c3ccc4c(c3)OCO4)CC2c2cccc(NC(=O)CCNS(=O)(=O)c3ccc(Cl)cc3)c2)cc1 (stereo not given) | 21.2%
Cc1ccc(-n2c(-c3cc4ccccc4nc3Cl)noc2=O)cc1 | 55%
Cc1ccc(/C=C/c2n(Cc3ccc4ccccc4c3)c3ccccc3[n+]2Cc2ccc3ccccc3c2)cc1 | -88.5% (active)
Brc1ccc(-c2n(Cc3ccc4ccccc4c3)c(-c3ccccc3)c(-c3ccccc3)[n+]2Cc2ccc3ccccc3c2)cc1 | -93.4% (active)
CCOC(=O)C(N=Nc1ccc(S(=O)(=O)N=C(N)N)cc1)C(C)=O (stereo not given) | 103%
COc1ccc2[nH]cc(-c3nc(N)nnc3-c3cn(C)c4ncccc34)c2c1 | 16.6%
CC(/C=C1\SC(=S)N(CCCC(=O)NC(CC(C)C)C(=O)O)C1=O)=C\c1ccccc1 (stereo not given) | 57.9%

System: MDA-MB-468 breast
Test: as above
Details: 10 µM unless noted

Compound | growth
C#CCOc1cc(N(CC)CC)ccc1C(C(=O)NC(C)(C)C)N(C(=O)C1CCc2cc(F)ccc2O1)c1ccc(F)c(Cl)c1 (stereo not given) | 37.6%
COc1cc2c(c(OC)c1OC)C(=O)CC(c1cccc(NC(=O)c3cc(NC(=O)[C@@H](N)CO)ccc3C)c1)O2 (stereo not given in full) | 92.6%
O=C(O)Cn1c(O)c(/C=C2/C=c3cc4c(cc3=NC2=O)OCCO4)sc1=S | 111%
CC(C)CSc1nc(NCCc2c[nH]c3ccccc23)c(C#N)c(-c2ccc(Cl)cc2)n1 | 53.9%
C=C1CCC2C3(C)COC(c4ccccc4)OC3CCC2(C)C1CC(Sc1ccccc1)C1=CCOC1=O (stereo not given) | 27.3%
O=C1c2c(c3c4cc(F)ccc4oc3c3[nH]c4ccc(Br)cc4c23)C(=O)N1O | 46.4%
C#C[C@]1(O)CC[C@H]2[C@@H]3CC=C4c5sc(-c6ccc(O)c(O)c6)nc5CC[C@]4(C)[C@H]3CC[C@@]21C | -71.7% (active)
COc1ccc(N2N=C(c3ccc4c(c3)OCO4)CC2c2cccc(NC(=O)CCCNS(=O)(=O)c3ccc(F)cc3)c2)cc1 (stereo not given) | 35.5%
CN(C)CCn1c2ccccc2c2nc3cc(C(F)(F)F)ccc3nc21 | 35.3%
O=C(COc1ccc(NC(=O)Nc2ccc(Cl)c(Cl)c2)cc1)N=Nc1c(O)[nH]c2ccccc12 | -47.7% (active)
CC1(C)CC[C@]2(C(=O)O)CC[C@]3(C)C(=CCC4[C@@]5(C)C[C@@H](O)[C@@H]6OC(c7cccc(Br)c7)OC[C@@]6(C)C5CC[C@]43C)C2C1 (stereo not given in full) | 23.6%
CCN1C(=O)N(CC)C2NNC(Sc3c(C(=O)O)c4ccccc4n(C4CCCC4)c3=O)=NC21 (stereo not given) | 58.1%
O=c1[nH]c2ccccc2cc1CSc1cccc(Nc2nccc(-c3ccc4ccccc4c3)n2)c1 | 80.4%
O=C(c1ccc(OCCN2CCOCC2)cc1)C1[C@H](c2ccc(Cl)cc2)[C@@H](c2ccccc2)NC12C(=O)Nc1ccc(Cl)cc12 (stereo not given in full) | -7.83% (active)
CCN(CC)c1ccc(/C=N/Nc2nc(-c3ccc(Br)cc3)cs2)c(O)c1 | 69%
CCCCSc1nc(NCCc2c[nH]c3ccccc23)c(C#N)c(-c2ccc(F)cc2)n1 | 69.8%
COc1ccc(NC(=O)[C@@H](N)Cc2ccccc2)cc1C(=O)Nc1cccc(C2CC(=O)c3c(cc(OC)c(OC)c3OC)O2)c1 (stereo not given in full) | 44.3%
Cc1cccc(NC(=O)CN2CCN(c3ncnc4c3cnn4-c3ccccc3)CC2)c1 | 89.2%
COc1ccc(NC(=O)[C@H](CO)NC(=O)OC(C)(C)C)cc1C(=O)Nc1cccc(C2CC(=O)c3c(cc(OC)c(OC)c3OC)O2)c1 (stereo not given in full) | 36.2%

Compound | growth
Cc1ccc(-c2nc(C#N)c(S(=O)(=O)N3CCN(S(=O)(=O)c4ccc(Cl)cc4)CC3)o2)cc1 | 61.9%
Cc1ccc(-c2nc(Nc3ccccc3S(N)(=O)=O)c3ccccc3n2)cc1 | 98.4%
Cc1ccc(C(=O)C(c2c[nH]c3ccccc23)c2c[nH]c3ccccc23)cc1 | 26%
COC(=O)/C=C/c1cccc2c1C(=O)NC(C)(c1cc3ccccc3oc1=O)N2 (stereo not given) | 64.7%
O=C(/C=C/c1ccc(O)c(O)c1)NC1CCOC1O (stereo not given) | 109%
CC1(C)CC[C@]2(C(=O)O)CC[C@]3(C)C(=CCC4[C@@]5(C)C[C@@H](O)[C@@H]6OC(c7ccccc7Br)OC[C@@]6(C)C5CC[C@]43C)C2C1 (stereo not given in full) | 18.4%
C/C(=N\N=C1/C(=O)Nc2ccccc21)c1ccc2c(c1)Nc1ccccc1S2 | 34.6%
Cn1cc(-c2nc(N)nnc2-c2c[nH]c3ccc(Br)cc23)c2cccnc21 | 44.6%
Cc1nc(Nc2ccccn2)sc1C(=O)CC(SCC(=O)Nc1ccc(Cl)cc1)c1ccccc1F (stereo not given) | -22.1% (active)
Cc1cc(=O)oc2cc(OCCCCOc3ccc(/C=C/C(=O)Nc4ccccc4N)cc3)ccc12 | 34.2%
CC(=O)OC[C@@]1(C)C2CC[C@]3(C)C(CC=C4C5CC(C)(C)CC[C@]5(C(=O)Nc5cccc(C)c5)CC[C@]43C)[C@@]2(C)C[C@@H](OC(C)=O)[C@@H]1OC(C)=O (stereo not given in full) | 1.92% (active)
CCCSc1nc(NCCc2c[nH]c3ccccc23)c(C#N)c(-c2ccc(OC)cc2)n1 | 26.4%
COc1ccc(N2N=C(c3ccc4c(c3)OCO4)CC2c2cccc(NC(=O)CCNS(=O)(=O)c3ccc(Cl)cc3)c2)cc1 (stereo not given) | 10.1%
Cc1ccc(-n2c(-c3cc4ccccc4nc3Cl)noc2=O)cc1 | 16.2%
Cc1ccc(/C=C/c2n(Cc3ccc4ccccc4c3)c3ccccc3[n+]2Cc2ccc3ccccc3c2)cc1 | -78.6% (active)
Brc1ccc(-c2n(Cc3ccc4ccccc4c3)c(-c3ccccc3)c(-c3ccccc3)[n+]2Cc2ccc3ccccc3c2)cc1 | -71.2% (active)
CCOC(=O)C(N=Nc1ccc(S(=O)(=O)N=C(N)N)cc1)C(C)=O (stereo not given) | 92.9%
COc1ccc2[nH]cc(-c3nc(N)nnc3-c3cn(C)c4ncccc34)c2c1 | 27.6%
CC(/C=C1\SC(=S)N(CCCC(=O)NC(CC(C)C)C(=O)O)C1=O)=C\c1ccccc1 (stereo not given) | 86.7%
